The nature of experiment [1]: Tanguay_ZF_120hpf_PFIN_legacy: (Legacy) Oregon State University Tanguay Lab 120 Hour Post-fertilization zebrafish Assay for Pectoral Fin Malformation (AID 2283648).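 Also: each larva judged yes or no for fin defect by brightfield with dead larvae skipped.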 The gist of the method:
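Dechorionated Tropical 5D wild-type zebrafish embryos, one per well, statically exposed from 6 to 120 hpf at 28C with 0.64% DMSO final. Pectoral fin malformation scored present/absent by brightfield at 120 hpf; not scored in dead embryos.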

A short description of experiment [2]: Tanguay_ZF_120hpf_PIG_legacy: (Legacy) Oregon State University Tanguay Lab 120 Hour Post-fertilization zebrafish Assay for Pigmentation Malformation (AID 2283650). The gist of the method:
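Dechorionated Tropical 5D wild-type embryos, one per well from 6 hpf, statically exposed at 28C in the dark until 120 hpf, 0.64% DMSO final. Pigmentation scored present/absent by brightfield microscopy; dead embryos not scored; fitted versus DMSO.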

Experiment [3] is described as follows: Tanguay_ZF_120hpf_CIRC_legacy: (Legacy) Oregon State University Tanguay Lab 120 Hour Post-fertilization zebrafish Assay for Circulatory Malformation (AID 2283651). Summed up: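 Tropical 5D wild-type embryos, dechorionated with pronase at 4 hpf, were placed singly in wells at 6 hpf and exposed statically at 28C to 120 hpf (0.64% DMSO final). Circulatory malformation was scored present/absent by brightfield microscopy.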

Read-out in experiment [4]: kallikrein-3 (KLK3), KLK3 (gene 354)
Put plainly: LTEA_HepaRG_KLK3: Life Technologies and Expression Analysis (LTEA) Assay for kallikrein-3 (KLK3) using HepaRG (AID 2283652; active = hit-call score of the fitted dose curve at least 0.9, where 1 is the maximum; inactive = score below 0.9). Particulars: mRNA level, 48 h; actives raise or lower the signal. Summed up: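 Differentiated human HepaRG cells in serum-free induction medium exposed 48 h in duplicate, eight-point half-log series from 100 uM in 0.5% DMSO. KLK3 mRNA by qRT-PCR, normalised to ACTB, GAPDH, POLR2A; bidirectional fit versus DMSO.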

Read-out in experiment [5]: solute carrier (SLC22A6), SLC22A6 (gene 9356)
Put plainly: LTEA_HepaRG_SLC22A6: Life Technologies and Expression Analysis (LTEA) Assay for solute carrier (SLC22A6) using HepaRG (AID 2283653; active = hit-call score of the fitted dose curve at least 0.9, where 1 is the maximum; inactive = score below 0.9). Particulars: mRNA level, 48 h; actives raise or lower the signal. The gist of the method:
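Read-out is SLC22A6 transcript level by qRT-PCR, normalised to three housekeeping genes and fitted for gain or loss relative to 0.5% DMSO vehicle. Human HepaRG cells received chemicals at up to 100 uM for 48 h.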

Experiment [6] in a line: Tanguay_ZF_120hpf_SWIM_legacy: (Legacy) Oregon State University Tanguay Lab 120 Hour Post-fertilization zebrafish Assay for Swim Bladder Malformation (AID 2283654).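 Also: swim bladder malformation in each larva scored yes or no under brightfield.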 The gist of the method: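 Dechorionated wild-type Tropical 5D zebrafish embryos, one per well from 6 hpf, were statically exposed at 28C until 120 hpf in 0.64% DMSO. Swim bladder malformation scored as present/absent by brightfield microscopy; not scored in dead larvae.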

A short description of experiment [7]: Tanguay_ZF_120hpf_TRUN_legacy: (Legacy) Oregon State University Tanguay Lab 120 Hour Post-fertilization zebrafish Assay for Truncated Body (AID 2283655). Summed up: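 Truncated body is recorded as a binary endpoint at 120 hpf by brightfield imaging of wild-type 5D larvae. Exposure runs statically from 6 hpf at 28C with 0.64% DMSO; embryos dying earlier are not scored.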

The nature of experiment [8]: Tanguay_ZF_120hpf_NC_legacy: (Legacy) Oregon State University Tanguay Lab 120 Hour Post-fertilization zebrafish Assay for Notochord and Tail Malformation (AID 2283656). Summed up:
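Dechorionated 5D zebrafish, 1/well from 6 hpf; static exposure to 120 hpf, 28C, sealed, dark; final DMSO 0.64% v/v. NC scored binary (present/absent); dead embryos not scored. Fit vs DMSO baseline, gain direction.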

Read-out in experiment [9]: solute carrier (SLC10A1), SLC10A1 (gene 6554)
Put plainly: LTEA_HepaRG_SLC10A1: Life Technologies and Expression Analysis (LTEA) Assay for solute carrier (SLC10A1) using HepaRG (AID 2283657; active = hit-call score of the fitted dose curve at least 0.9, where 1 is the maximum; inactive = score below 0.9). The conditions noted are these: mRNA level, 48 h; actives raise or lower the signal. The gist of the method: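 HepaRG cells (single lot) exposed 48 h in serum-free induction medium, 8-point half-log series from 100 uM top in 0.5% DMSO, duplicate. SLC10A1 mRNA by qRT-PCR normalised to ACTB, GAPDH, POLR2A; bidirectional fit versus DMSO.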

A short description of experiment [10]: Tanguay_ZF_120hpf_CFIN_legacy: (Legacy) Oregon State University Tanguay Lab 120 Hour Post-fertilization zebrafish Assay for Caudal Fin Malformation (AID 2283649). The gist of the method:
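Binary presence or absence of caudal fin malformation at 120 hpf, read by brightfield microscopy, with DMSO as baseline. Larvae came from 5D wild-type embryos exposed statically from 6 hpf at 28C after pronase dechorionation.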

Results filed as inconclusive are left out. Calls of active or inactive are those of the source. The calls were made as follows, unless noted: active = hit-call score of the fitted dose curve at least 0.9, where 1 is the maximum; inconclusive = response in the unintended direction; inactive = score below 0.9.

With `C=C(C)C(=O)OCCC(F)(F)C(F)(F)C(F)(F)C(F)(F)C(F)(F)C(F)(F)F`, the result in experiment [1], in experiment [2], in experiment [3], in [4], in [5] and in experiment [6] was inactive. Besides, the molecule was classed as inactive in experiment [7], in experiment [8] and in [9].
On to `CC1=C(/C=C/C(C)=C/C=C/C(C)=C/C(=O)O)C(C)(C)CCC1`, for which the AC50 is 0.248 µM (active) in experiment [1], 0.252 µM (active) in experiment [2], 0.168 µM (active) in experiment [7] and 0.272 µM (active) in experiment [8]. Moreover, the molecule was classed as inactive in experiment [3] and in [6].
For the molecule `CCCOC(=O)c1ccc(O)cc1`, the AC50 in experiment [1] was 45.8 µM (active); in [10], 75.8 µM (active); in experiment [2], 49.1 µM (active); in experiment [3], 40.1 µM (active); in experiment [6] it was 10.6 µM (active); in experiment [7], 32.9 µM (active). The molecule was called inactive in experiment [8].
As to `CCCCCCCCCCCCc1ccccc1S(=O)(=O)O`, the result in experiment [1], in [10], in experiment [3], in experiment [6], in experiment [7] and in [8] was inactive.
As for `CC(C)CCCCCCOC(=O)CCCCC(=O)OCCCCCCC(C)C`, the result in experiment [10], in experiment [2], in [3], in experiment [6], in experiment [7] and in experiment [8] was inactive.
In the case of `OCCC(F)(F)C(F)(F)C(F)(F)C(F)(F)C(F)(F)C(F)(F)F`, the molecule was classed as inactive in experiment [10], in experiment [2], in [3], in experiment [6] and in experiment [7].
As to `CCCCCCCC(=O)O`, the outcome in experiment [1], in experiment [2], in experiment [3], in experiment [6], in experiment [7] and in [8] was inactive.
As for `CC[C@H](c1ccc(O)cc1)[C@@H](CC)c1ccc(O)cc1`, the molecule was called inactive in experiment [1], in [2], in experiment [3], in experiment [7] and in experiment [8].
`CC(C)(C)c1cccc(C(C)(C)C)c1O`: the molecule was classed as inactive in experiment [2], in experiment [3], in experiment [6] and in experiment [8].
On to `COCC(C)O` (stereo not drawn), for which the result in experiment [1], in experiment [2], in [6] and in experiment [7] was inactive.
As for `CCN(CC)CCNc1ccc(CNC=O)c2sc3ccc(OC)cc3c(=O)c12`, the molecule was called inactive in [10], in experiment [2], in [3], in [6], in experiment [7] and in experiment [8].
Take `c1ccc2c(c1)Cc1ccccc1-2`: the outcome in experiment [2], in experiment [6] and in experiment [8] was inactive.
Consider `C#C[C@]1(O)CC[C@H]2[C@@H]3CCC4=CC(=O)CC[C@@H]4[C@H]3CC[C@@]21C`, for which the call in experiment [1], in [2], in experiment [5], in [6], in experiment [7] and in experiment [8] was inactive. In [9], the AC50 was 9.92 µM (active).
In the case of `CCCCCCC(=O)O`, the call in [1], in experiment [2], in experiment [3], in experiment [6] and in experiment [8] was inactive.
On to `ClC1=C(Cl)C(Cl)(Cl)C(Cl)=C1Cl`, for which the molecule was called inactive in experiment [2], in [4], in [5], in [7], in [8] and in [9].
Consider `O=C(O)Cc1cc(I)c(Oc2cc(I)c(O)c(I)c2)c(I)c1`, for which the molecule was called inactive in [1], in experiment [3], in [6], in experiment [7] and in experiment [8]. The AC50 in experiment [2] is 0.0192 µM (active).
Turning to `Oc1cccc(O)c1`, the call in [2], in [3], in [6] and in [8] was inactive.
On to `COc1ccc([N+](=O)[O-])cc1N`, for which the molecule was called inactive in experiment [1], in [3], in experiment [6] and in experiment [7].
Consider `CCCCC(CC)COC(=O)CCCCC(=O)OCc1ccccc1` (stereo not drawn), for which the result in [1], in [3], in experiment [6], in experiment [7] and in experiment [8] was inactive.
Take `CC(=O)CC(C)(C)O`: the call in experiment [1], in experiment [2], in [3], in [7] and in experiment [8] was inactive.
As for `COCC(C)OCC(C)O` (stereo not drawn), the result in experiment [1], in experiment [3], in experiment [6] and in [8] was inactive.
Turning to `c1ccc2cc3c(ccc4ccccc43)cc2c1`, the outcome in experiment [2], in experiment [3], in [6] and in [7] was inactive.
Turning to `CCC(=C(c1ccc(O)cc1)c1ccc(OCCN(C)C)cc1)c1ccccc1`, the molecule was called inactive in experiment [1], in [3], in experiment [6], in experiment [7] and in experiment [8].
With `CCc1ccc(CCOc2ccc(CC3SC(=O)NC3=O)cc2)nc1` (stereo not drawn), the outcome in experiment [1], in experiment [2], in experiment [3], in [7] and in experiment [8] was inactive.
Regarding `CCC(C)(C)C1CCC(O)CC1` (stereo not drawn), the call in [1], in [2], in experiment [6], in experiment [7] and in experiment [8] was inactive.
As for `Nc1cccc2c(N)cccc12`, the molecule was classed as inactive in experiment [1], in experiment [2], in experiment [6], in experiment [7] and in [8].
As to `Cc1cc(C)c(O)c(C)c1`, the outcome in [1], in [2], in experiment [6] and in experiment [8] was inactive.
`CC#C[C@]1(O)CC[C@H]2[C@@H]3CCC4=CC(=O)CCC4=C3[C@@H](c3ccc(N(C)C)cc3)C[C@@]21C`: the call in experiment [2], in experiment [3], in [6] and in experiment [8] was inactive.
`CN1CCC[C@H]1c1cccnc1`: the molecule was called inactive in experiment [1], in experiment [2], in [6], in experiment [7] and in [8].
As for `CCCCCCCCOC(=O)CCCCCCCCC(=O)OCCCCCCCC`, the molecule was classed as inactive in [1], in [2], in [6], in [7] and in [8].
In the case of `CCCCOCCO`, the call in experiment [1], in experiment [2], in experiment [3], in experiment [6] and in experiment [8] was inactive.
For `Cc1oc(-c2ccccc2)nc1CCOc1ccc(C[C@H](Nc2ccccc2C(=O)c2ccccc2)C(=O)O)cc1`, the result in experiment [1], in experiment [2], in experiment [6] and in experiment [7] was inactive.
`CCCOc1sc(C(=O)N2CCC(c3cc(CN)ccc3F)CC2)c(C)c1Br`: the molecule was called inactive in [1], in [3], in experiment [6] and in [7].
With `OC1CCCCC1`, the molecule was classed as inactive in experiment [1], in experiment [2], in [6], in [7] and in experiment [8].
As to `NC(=O)N(O)[C@@H]1C=C[C@H](Oc2cccc(Oc3ccc(F)cc3)c2)C1`, the molecule was classed as inactive in experiment [1], in [2], in [6], in [7] and in [8].

As usually defined, the AC50 is the concentration giving half of the maximal activity seen.

These data come from PubChem BioAssay (EPA / NIEHS).
